A selection: hits, their analogues and other compounds. The true share with any hit is near 2.4%.
Cruzain inh noDet: qHTS Assay for Promiscuous and Specific Inhibitors of Cruzain (without detergent) | purified cruzain, Z-FR-AMC fluorescence, no detergent | 2.3% of 200,000 active | Potency, µM, without a hit: max response, negative = inhibition, most hits filed as inhibitors | Cruzipain (Trypanosoma cruzi), P25779;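 further: plate controls were enzyme without inhibitor for no effect and buffer without enzyme for full effect; nearly all actives have a fitted effect of over 40% in size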
Target sequence (P25779 123-467 limits assumed): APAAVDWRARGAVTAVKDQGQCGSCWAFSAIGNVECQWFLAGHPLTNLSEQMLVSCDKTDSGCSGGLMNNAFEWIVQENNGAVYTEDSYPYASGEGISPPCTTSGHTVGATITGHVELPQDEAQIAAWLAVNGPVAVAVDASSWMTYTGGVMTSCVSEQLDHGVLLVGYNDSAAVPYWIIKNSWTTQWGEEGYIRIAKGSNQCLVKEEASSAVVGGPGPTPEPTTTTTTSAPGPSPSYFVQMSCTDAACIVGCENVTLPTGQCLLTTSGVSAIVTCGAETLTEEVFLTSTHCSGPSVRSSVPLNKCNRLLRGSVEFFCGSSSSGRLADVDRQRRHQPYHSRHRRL
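Detergent-free condition (0.00005% Triton X-100) in acetate buffer pH 5.5 with DTT. 1.5 nM enzyme and compound were pre-mixed 15 min, then 2 uM Z-FR-AMC substrate added; reaction progress from fluorescence change between first and third reads (60 s).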
Cruzain inh Det: qHTS Assay for Promiscuous and Specific Inhibitors of Cruzain (with detergent); Cruzipain (Trypanosoma cruzi), P25779; purified cruzain, Z-FR-AMC fluorescence, 0.01% Triton; Potency, µM, inactives show max response, negative = inhibition, actives largely listed as inhibitors; 0.43% of 200,000 active; AID 1478, 2009;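 further: plate controls were neutral wells for no effect and buffer without enzyme for full effect; nearly all actives have a fitted effect of over 40% in size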
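Cysteine protease activity tested under reducing, mildly acidic conditions (100 mM sodium acetate pH 5.5, 5 mM DTT) plus 0.01% Triton X-100. Cruzain 1.5 nM; substrate Z-FR-AMC 2 uM; 15 min compound preincubation at room temperature.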
* marks the source's active call; other numbers are inactive results. The call rests on the fitted dose curve; in most records, active means well fitted curve in the direction sought with a large enough effect; inconclusive means small, poorly fitted or top-dose-only effect, or another doubt; inactive means no such curve, though single readings can be large; an effect the other way counts as inactive or inconclusive. Potency means the concentration at half of the fitted maximal effect.

For COc1ccc(/C=N/NC(=O)c2cccc(NC(=O)c3ccc(Cl)cc3)c2)c(OC)c1 the results were Cruzain inh noDet inconclusive and Cruzain inh Det -7%.
For CCCCn1c(=N)c(S(=O)(=O)c2ccc(C)cc2)cc2c(=O)n3cc(C)ccc3nc21 the results were Cruzain inh noDet 9% and Cruzain inh Det 1%.
`CC(C)(C)C1CCc2nc(NC(=O)c3cccc(Cl)c3)sc2C1` (configuration not stated) gave Cruzain inh noDet -3% and Cruzain inh Det -3%.
`CCNc1ncc2ncc(=O)n(CCOC)c2n1` gave Cruzain inh noDet -13% and Cruzain inh Det -18%.
`COc1cccc([C@@H]2Oc3ccc(Br)cc3C(=O)[C@H]2OC(=O)N[C@H]2CCCc3ccccc32)c1` gave Cruzain inh noDet inconclusive and Cruzain inh Det 2%.
CCCOc1ccc(C(=O)Nc2cccc(NC(=O)c3ccc(Cl)cc3Cl)c2)cc1 was read as Cruzain inh noDet inconclusive and Cruzain inh Det 2%.
`O=C(/C=C/c1ccccc1)N1CCN(Cc2cc(=O)n3nc(-c4ccccc4Cl)sc3n2)CC1` gave Cruzain inh noDet -11% and Cruzain inh Det 1%.
For CCCOc1ccc(C(=O)NC(=S)Nc2nc3ccccc3s2)cc1 the results were Cruzain inh noDet inconclusive and Cruzain inh Det 2%.
`COc1cc(/C=C2/C(=N)N3C=CSC3=NC2=O)ccc1OCCCOc1ccccc1C` gave Cruzain inh noDet -5% and Cruzain inh Det -5%.
Screening COc1cccc(C2CC(c3cccs3)=NN2C(=O)CSc2nc3c(cnn3-c3ccc(F)cc3)c(=O)[nH]2)c1OC (configuration not stated) returned Cruzain inh noDet inconclusive and Cruzain inh Det 3.5µM*.
For CCCCn1nc(NC(=O)c2cccc(Cl)c2)c2cc3cccc(C)c3nc21 the results were Cruzain inh noDet -3% and Cruzain inh Det -2%.
For CCOC(=O)c1ccc(NS(=O)(=O)c2ccc3c(c2)OCCO3)cc1 the results were Cruzain inh noDet 2% and Cruzain inh Det -10%.
`Cc1ccc2nc(NC(=O)c3cccs3)sc2c1` gave Cruzain inh noDet -8% and Cruzain inh Det 0%.
`O=C(Nc1ncc(Cc2ccccc2Cl)s1)c1ccc2c(c1)CC(c1ccccc1)OC2=O` (configuration not stated) gave Cruzain inh noDet 32µM* and Cruzain inh Det -2%.
CCOC(=O)c1c(-c2ccc(C)cc2)csc1NC(=O)c1cc(-c2ccc(OC)cc2)on1 was read as Cruzain inh noDet -10% and Cruzain inh Det 0%.
`CCCCN(C)CC(O)Cn1cc(/C=C/C(=O)c2ccc(OCC)cc2)c2ccccc21` (configuration not stated) gave Cruzain inh noDet -7% and Cruzain inh Det -12%.
Cc1ccc(C(=O)c2sc(Nc3ccccc3F)c(S(=O)(=O)c3ccccc3)c2N)c(C)c1 was read as Cruzain inh noDet 6.3µM* and Cruzain inh Det -3%.
`CC(=O)c1ccc2c(c1)C1C=CCC1C(c1ccncc1)N2` (configuration not stated) gave Cruzain inh noDet 30% and Cruzain inh Det -10%.
Screening O=C(COC(=O)c1sc2ccccc2c1Cl)Nc1ncc(Cl)cc1Cl returned Cruzain inh noDet inconclusive and Cruzain inh Det -5%.
CC(C)CN1CC2(CCN(C(=O)c3csnn3)CC2)C1 was read as Cruzain inh noDet -7% and Cruzain inh Det -3%.
For O=C(NNC(=O)c1sc2cccc(Cl)c2c1Cl)Nc1ccccc1 the results were Cruzain inh noDet 10µM* and Cruzain inh Det 2%.
Screening CCc1cccc(C)c1NC(=O)C1CCN(S(=O)(=O)c2c(C)noc2/C=C/c2c(C)cc(C)cc2C)CC1 returned Cruzain inh noDet -4% and Cruzain inh Det -1%.
`CC1(C)C(=O)C2C[C@]3(O)C4=CC(=O)OC(c5ccoc5)[C@]4(C)CCC3[C@](C)(C2=O)C1CC(=O)O` (some centres not stated) gave Cruzain inh noDet -6% and Cruzain inh Det 2%.
For CCOC(=O)c1cnn(-c2cccc(F)c2)c1C1CCNCC1 the results were Cruzain inh noDet -3% and Cruzain inh Det 2%.
For O=C(N/N=C/c1ccccc1Cl)c1[nH]c2ccc(Br)cc2c1-c1ccccc1 the results were Cruzain inh noDet 13µM* and Cruzain inh Det -3%.
For O=C(c1ccco1)n1nc(-c2ccccc2)nc1NCc1ccccc1Cl the results were Cruzain inh noDet 0% and Cruzain inh Det 0%.
CCCCCC(=O)Nc1nc(C)c(-c2csc(Nc3ccccc3OCC)n2)s1 was read as Cruzain inh noDet 7.9µM* and Cruzain inh Det 1%.
`COc1ccc(C2C(C#N)=C(N)OC3=C2C(=O)CCC3)cc1Cn1cc([N+](=O)[O-])cn1` (configuration not stated) gave Cruzain inh noDet -7% and Cruzain inh Det -3%.
`COC(=O)c1c(-c2ccc(C)cc2)csc1NC(=S)NC(=O)c1cc(OC)cc(OC)c1` gave Cruzain inh noDet 4µM* and Cruzain inh Det -4%.
For COc1ccc(C2C(C#N)=C(N)N(c3ccccc3)C3=C2C(=O)CCC3)cc1Cn1cc([N+](=O)[O-])cn1 (configuration not stated) the results were Cruzain inh noDet 20µM* and Cruzain inh Det -1%.
Screening Cc1ccc(NC(=O)Cc2ccc(-n3c(C)nc4cccnc43)cc2)c(Cl)c1 returned Cruzain inh noDet -2% and Cruzain inh Det 8.9µM*.
For C#CCn1c(=NC(=O)c2ccc(Cl)s2)sc2cccc(OC)c21 the results were Cruzain inh noDet inconclusive and Cruzain inh Det 5%.
For C=CCSc1nnc(NC(=O)COc2ccc3ccccc3c2)s1 the results were Cruzain inh noDet 13µM* and Cruzain inh Det 4%.
For COc1cccc(CNC(=O)CN(c2ccc(C(C)C)cc2)S(=O)(=O)c2c(C)n[nH]c2C)c1 the results were Cruzain inh noDet inconclusive and Cruzain inh Det -9%.
CCN(CC)c1ccc(NC(=O)CCc2c(C)nc3ncnn3c2C)c(C)c1 was read as Cruzain inh noDet 7% and Cruzain inh Det 3%.
Screening O=C(Nc1ccc(Br)cc1)c1ccc(F)c(S(=O)(=O)N2CCc3ccccc32)c1 returned Cruzain inh noDet inconclusive and Cruzain inh Det 0%.
CSc1nc(N)c(C#N)c(-c2ccc(Cl)cc2)c1C#N was read as Cruzain inh noDet -14% and Cruzain inh Det -4%.
`Cc1cc(C)nc(NS(=O)(=O)c2ccc(NC(=O)c3nc(SC(C)C)ncc3Cl)cc2)n1` gave Cruzain inh noDet inconclusive and Cruzain inh Det -4%.
O=C(OCC(=O)c1ccc([N+](=O)[O-])cc1)/C(=C/c1ccc(Cl)cc1)NC(=O)c1ccccc1 was read as Cruzain inh noDet 16µM* and Cruzain inh Det 2.8µM*.
Cc1ccc(Cc2nnc3n(-c4ccccc4)nc(C(=O)c4ccccc4)n3c2=O)cc1 was read as Cruzain inh noDet 25µM* and Cruzain inh Det -4%.
Screening COc1cc(OC)c(NC(=O)c2cc3c(=O)oc4ccc(C)cc4c3s2)cc1Cl returned Cruzain inh noDet -5% and Cruzain inh Det 4%.
CCN(Cc1ccccc1)C(=O)C1CCN(S(=O)(=O)c2ccc3c(c2)CCCN3C(C)=O)CC1 was read as Cruzain inh noDet 21% and Cruzain inh Det 0%.
For Cc1cccc(NC(=O)C(=O)NCC(c2cccnc2)N2CCc3ccccc3C2)c1C (configuration not stated) the results were Cruzain inh noDet -18% and Cruzain inh Det 0%.
CC(=O)c1cccc(Nc2ccc3cc(S(=O)(=O)N4CCCC4)ccc3n2)c1 was read as Cruzain inh noDet 13µM* and Cruzain inh Det -7%.
Screening O=C1C2C(c3ccccc3)(C(=O)N1c1ccc(Cl)cc1)C2(c1ccccc1)c1ccccc1 (configuration not stated) returned Cruzain inh noDet 25µM* and Cruzain inh Det -2%.
`Cc1ccc(/C(N)=N/OC(=O)c2cc(-c3ccccc3)nc3ccccc23)cc1` gave Cruzain inh noDet -17% and Cruzain inh Det -3%.

Screens deposited in PubChem BioAssay by National Center for Advancing Translational Sciences (NCATS).
